The text below walks through data of PubChem BioAssay (NCATS).

The target in assay [1] is ATP-dependent 6-phosphofructokinase (Trypanosoma brucei brucei) (UniProt O15648). In words: qHTS Assay to Find Inhibitors of T. brucei phosphofructokinase: hit validation (AID 492961). Further: on the % scale 0 is the no-effect control and ±100 the full control effect. An outline of the steps:
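Luminescence from ADP-Glo reports ADP generated as T. brucei PFK (1.25 nM) phosphorylates 0.5 mM fructose-6-phosphate using 0.1 mM ATP. Reactions ran 45 min at room temperature, pH 8.0.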
In general terms: qHTS replaces the single test concentration by a dilution series.

A short description of assay [2]: S16 Schwann cell viability assay (CellTiter-Glo assay) (AID 624031).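 Further: native untransfected S16 rat Schwann cells; plate controls were DMSO-treated cells for no effect and cell-free wells for full effect; nearly all actives have a fitted effect of over 70% in size.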 In outline: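 Concentration-effect curves come from CellTiter-Glo luminescence of S16 rat Schwann cells after 24 h compound exposure. Each reading was normalized to DMSO wells (0%) and wells without cells, and curves were ranked by r2 and response magnitude.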
A short description of assay [3]: S16 Schwann cell PMP22 intronic element firefly luciferase assay (AID 624032).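 Further: plate controls were DMSO for no effect and PTC124 positive control mean for full effect; nearly all actives have a fitted effect of over 30% in size.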 An outline of the steps: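 Rat S16 Schwann cells stably carrying firefly luciferase driven by a PMP22 intronic element, in 10% FBS, treated 24 h at 37 C. ONE-Glo luminescence normalized to PTC124 control and DMSO (0%); curves classed by r2, magnitude and activity.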
Assay [4] has as its system 3D7. In words: qHTS profiling for inhibitors of Plasmodium falciparum proliferation (AID 504749). Further: nearly all actives have a fitted effect of over 60% in size. Further: potency means the concentration at half of the fitted maximal effect. As to conditions: P. falciparum in erythrocytes, SYBR Green DNA, 72 h; series mostly up to 28.7 µM. An outline of the steps:
(§1)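 SYBR Green fluorescence (ex 485 nm, em 535 nm) reports parasite DNA after 72 h compound exposure of infected red cells at 0.3% parasitemia, 2.5% hematocrit; signal normalized to 0.29 uM artemisinin and vehicle wells.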

Assay [5] concerns CP191. The assay is described as above. The settings on record: P. falciparum in erythrocytes, SYBR Green DNA, 72 h; series mostly up to 28.7 µM. In outline:
as §1

Assay [6] relates to CP237. The description is as above. As to conditions: P. falciparum in erythrocytes, SYBR Green DNA, 72 h; series mostly up to 28.7 µM. An outline of the steps: as §1
Assay [7] relates to CP250. The assay is described as above. As to conditions: P. falciparum in erythrocytes, SYBR Green DNA, 72 h; series mostly up to 28.7 µM. In outline:
as §1

The test system of assay [8] is CP252. The assay is described as above. As to conditions: P. falciparum in erythrocytes, SYBR Green DNA, 72 h; series mostly up to 28.7 µM. In outline:
as §1

For assay [9], the system named is Dd2. Described as above. As to conditions: P. falciparum in erythrocytes, SYBR Green DNA, 72 h; series mostly up to 28.7 µM. In outline:
as §1

In assay [10] the test system is FAB9. Described as above. The settings on record: P. falciparum in erythrocytes, SYBR Green DNA, 72 h; series mostly up to 28.7 µM. An outline of the steps:
as §1

In assay [11] the test system is HB3. The assay is described as above. The settings on record: P. falciparum in erythrocytes, SYBR Green DNA, 72 h; series mostly up to 28.7 µM. In outline:
as §1

For assay [12], the system named is PC15. The description is as above. The settings on record: P. falciparum in erythrocytes, SYBR Green DNA, 72 h; series mostly up to 28.7 µM. An outline of the steps:
as §1

In assay [13] the test system is PC26. Described as above. The settings on record: P. falciparum in erythrocytes, SYBR Green DNA, 72 h; series mostly up to 28.7 µM. An outline of the steps: as §1
In assay [14] the test system is PC49. Described as above. As to conditions: P. falciparum in erythrocytes, SYBR Green DNA, 72 h; series mostly up to 28.7 µM. In outline:
as §1

For assay [15], the system named is W2. The assay is described as above. The settings on record: P. falciparum in erythrocytes, SYBR Green DNA, 72 h; series mostly up to 28.7 µM. In outline:
as §1

Assay [16] is described as follows: Cell Viability - LYMP2-023 (AID 975).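 Further: cellular ATP measured by luciferase luminescence as viability proxy; cells exposed to compound for 24 hours at 37 °C; plate controls were DMSO only for no effect and 92 µM tetraoctylammonium bromide control for full effect; nearly all actives have a fitted effect of over 55% in size.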 In outline: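 CellTiter-Glo luminescence after 30 min at room temperature; decrease in intracellular ATP reflects toxicity. Cells: human lymphoblastoid line, 2500/well, 24 hr compound exposure at 37 C. AC50 fitted to standard Hill equation from concentration-response.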
The nature of assay [17]: Cell Viability - LYMP2-026 (AID 989). Further: on the % scale 0 is the no-effect control and ±100 the full control effect; nearly all actives have a fitted effect of over 50% in size. An outline of the steps: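 qHTS cytotoxicity: 2500 cells/well, 5 hr 37 C, compound 24 hr 37 C, CellTiter-Glo 30 min RT, luminescence. Tetraoctylammonium bromide positive control. AC50 via standard Hill fit.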
Assay [18] can be described thus: qHTS assay for small molecule agonists of the antioxidant response element (ARE) signaling pathway measured by Nrf2-dependant transcriptional activity (AID 720636; active means well fitted curve in the direction sought with a large enough effect in the repeat runs; an effect the other way counts as inactive or inconclusive;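 further: HepG2 cells with an ARE-driven luciferase reporter; % of control where 0% means no effect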). An outline of the steps:
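Reporter gene assay, HepG2 ARE-luc: 16 hr compound, 37 C, 5% CO2; read-out luciferase luminescence.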

The nature of assay [19]: qHTS assay for small molecule activators of the p53 signaling pathway (AID 651743; active means well fitted activation curve with a large enough effect in the signal ratio, not every such curve was filed as active; the % refers to the signal ratio; further: % of control where 0% means no effect). The settings on record: HCT-116 p53RE-bla, beta-lactamase FRET ratio, 16 h; activation: active compounds read high. An outline of the steps:
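Reporter: beta-lactamase driven by p53 response elements, stably integrated in HCT-116 cells. Cells seeded at 4,000/well, 5 h preincubation, compound (DMSO) 16 h at 37 C; B/G FRET substrate 2 h RT; fluorescence intensity read.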

Assay [20] is described as follows: Cell Viability - LYMP2-025 (AID 976).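 Further: plate controls were DMSO only for no effect and tetraoctylammonium bromide control for full effect.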 In outline: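 CellTiter-Glo luminescence (cellular ATP) after 24 h compound exposure at 37 C; LYMP2-025 human lymphoblastoid cells, 2500/well, complete medium. Tetraoctylammonium bromide positive control. AC50 by Hill equation fit of qHTS concentration-response.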

“And” between values parts separate entries of the source, which are not always exact repeats. Equal entries are not always repeated. Results filed as inconclusive are left out. A number with no mark means an inactive call. The source made the active and inactive calls. Unless noted, the call rests on the fitted dose curve; in most records, active means well fitted curve in the direction sought with a large enough effect; inconclusive means small, poorly fitted or top-dose-only effect, or another doubt; inactive means no such curve, though single readings can be large; an effect the other way counts as inactive or inconclusive.

Sequence of ATP-dependent 6-phosphofructokinase (Trypanosoma brucei brucei) (O15648 whole entry, looked up): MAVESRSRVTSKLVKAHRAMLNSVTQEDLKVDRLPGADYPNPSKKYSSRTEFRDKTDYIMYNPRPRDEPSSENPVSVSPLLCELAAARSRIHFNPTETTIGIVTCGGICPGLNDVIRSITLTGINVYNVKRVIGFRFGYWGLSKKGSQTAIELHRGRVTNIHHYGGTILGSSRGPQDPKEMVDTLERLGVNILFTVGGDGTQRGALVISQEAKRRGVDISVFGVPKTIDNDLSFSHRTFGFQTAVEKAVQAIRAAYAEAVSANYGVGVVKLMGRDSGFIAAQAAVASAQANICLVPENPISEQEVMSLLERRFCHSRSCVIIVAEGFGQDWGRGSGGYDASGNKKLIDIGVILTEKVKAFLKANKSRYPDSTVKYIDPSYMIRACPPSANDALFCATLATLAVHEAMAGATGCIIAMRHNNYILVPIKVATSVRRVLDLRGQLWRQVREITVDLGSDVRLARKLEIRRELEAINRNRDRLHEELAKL

As for `O=C1C[C@@H]2OCC=C3CN4CC[C@]56c7ccccc7N1[C@@H]5[C@@H]2[C@H]3C[C@H]46` (tested in a mixture with another compound), the compound was classed as inactive in assay [1], in [2] and in assay [3]. The Potency result in assay [4], in assay [5], in assay [7], in assay [8], in assay [10] and in assay [11] was “inactive” in each case. Besides, the Potency entry in assay [12], in assay [13] and in assay [14] was “inactive” each time. The values for the Potency in [6], in assay [9] and in assay [15] were 8.91 µM (active), 10 µM (active) and 6.75 µM (active), respectively.

Turning to `C=C[C@@H]1CN2CC[C@H]1C[C@H]2[C@H](O)c1ccnc2ccccc12`, the call in assay [1], in assay [2] and in assay [3] was inactive. The Potency in assay [4] is 0.158 µM (active); in assay [5], 0.501 µM (active); in [6], 1.12 µM (active); in assay [7] it was 1.58 µM (active); in [8], 1.12 µM (active); in assay [9] it was 0.891 µM (active). For the same compound, the Potency was 0.112 µM (active) in [10]; 0.224 µM (active) in [11]; 0.224 µM (active) in [12]; 0.426 µM (active) in assay [13]; 0.891 µM (active) in assay [14]; 0.338 µM (active) in [15].

In the case of `ClC(Cl)c1ccccc1`, the Potency entry in [16], in [17] and in assay [18] was “inactive” throughout.

Take `C=CCOCC1CO1` (stereo not given): in [16], the Potency entry is “inactive”. The activation in assay [19] is -3.48%.

For the compound `O=[N+]([O-])c1cc(Cl)c(Cl)cc1Cl`, in assay [20], the Potency entry is “inactive”.

In the case of `NC1CCC(CC2CCC(N)CC2)CC1` (stereo not given), the Potency result in assay [16], in [20] and in [17] was “inactive” each time. The activation in assay [19] was -3.72% and -4.21%.

In the case of `O=C(O)CCl`, the Potency result in assay [20], in assay [17] and in [18] was “inactive” each time.

Regarding `Cc1ccc(N=C=O)cc1N=C=O`, the activation in [19] is -2.11% and -1.5%. Also, the Potency entry in [18] was “inactive”.
